Source: PubChem BioAssay (EPA / NIEHS)
Active and inactive are the calls of the source. Rule for the calls: active = hit-call score of the fitted dose curve at least 0.9, where 1 is the maximum; inactive = score below 0.9.

read-out: Early growth response protein 1 (EGR1) transcription factor, EGR1 (gene 1958); experiment: LTEA_HepaRG_EGR1: Life Technologies and Expression Analysis (LTEA) Assay for Early growth response protein 1 (EGR1) transcription factor using HepaRG (AID 2283490); details: mRNA level, 48 h; actives raise or lower the signal
Method: LTEA_HepaRG is a cell based, multiplexed-readout assay that uses HepaRG, a human liver cell line, with measurements taken at 48 hours after chemical dosing on a 96-well plate.LTEA_HepaRG_EGR1 is one of 102 assay component(s) measured in the LTEA HepaRG cell culture assay. It is a marker of Cell proliferation, survival, death.Data from the assay component LTEA_HepaRG_EGR1 was analyzed into 1 endpoint. This assay endpoint, LTEA_HepaRG_EGR1, was analyzed with bidirectional fitting relative to DMSO as the negative control and baseline of activity. Using a type of inducible reporter, measures of mRNA induction for gain or loss-of-signal activity can be used to understand regulation of transcription factor activity. To generalize the intended target to other relatable targets, this assay endpoint is annotated to the dna binding intended target family, where the subfamily is zinc finger.
A total of 1060 chemcials from the ToxCast library were tested in eight-point concentration-response experiments. Cell culture and cytotoxicity assays were conducted at Thermo Fisher Scientific's Custom Services facility (Madison, WI). A single lot of human HepaRG cells (Thermo Fisher Scientific, Frederick, MD) was used for the cell culture experiments. 96-well format collagen type I coated plates of human HepaRG cells were prepared using established methods. Briefly, cryopreserved HepaRG cells were thawed, plated at a density of approximately 100,000 cells/well in HepaRG Thaw, Plate, and General Purpose media (HPRG770, Thermo Fisher Scientific), and incubated for 48 hours. 0.5% DMSO was selected as vehicle control to balance the requisite need of DMSO in HepaRG cultures to maintain differentiation (for example, baseline metabolism, proportions of hepatocytes vs. cholangiocytes), while enabling further hepatic receptor pathway activation (for example, PXR and CAR) in response to chemical exposure. 48 hours after plating, the culture medium was replaced with HepaRG Serum-Free Incudtion Media. Cells were exposed to each test chemical in duplicate and maintained in CO2 incubators for another 48 hours. Chemical plates were thawed to room temperature and 200x concentrations of treatment groups were prepared. 8-point conentration-reponse curves were made with the highest exposure at 100 uM, followed by half-log dilutions, all in 0.5% DMSO. Each test plate contained variouse controls, induction positive controls (1mM phenobarbital), cytotoxicity positive controls ([…] aflatoxin B1), vehicle controls (0.5% DMSO), and total lysis controls (0.5% DMSO). Cell morphology images were taken using an Essen IncuCyte FLR automated microscope, with six 96-well plates imaged in about 24 minutes. Images were captured and exported and JPEG files. Spent culture media was transfered to black-well plates for the LDH assay, and remaining media was sorted at -80 C for later use. Cells were treated with RLT buffer and frozen until shipped for gene expression analysis. Total RNA was isolated from the cell suspension in 75 uL of Buffer RLT (Qiagen, Germantown, MD 20874) by Quintiles/Expression Analysis (Durham, NC) using a custom isolation procedure. Total RNA from each plate well was transferred to a preamplification plate. Fluidigm's 96.96 Dynamic ArrayTM (Fluidigm, Amsterdam, the Netherlands) technology was used for gene expression analyses by quantitative reverse transcription polymerase chain reaction (qRT-PCR, performed by Quintiles/Expression Analysis, Durham, NC)89. Standard TaqManTM Assays (Applied Biosystems/ThermoFisher Scientific, Foster City, CA) were used to assess the expression of 93 genes selected based on their selectivity and sensitivity to important hepatic receptors known to be modulated by environmental chemicals; importance in human hepatocyte functionality; and hepatotoxicity. […]

Row | SMILES | outcome | AC50
1 | CCCCCCCCOC(=O)c1cc(O)c(O)c(O)c1 | inactive | –
2 | CC1=CC(=O)/C(=C(/C)O)C(=O)O1 | inactive | –
3 | Cc1cc2c(cc1C(F)(F)F)N(C(=O)Nc1ccc(Oc3cccnc3C)nc1)CC2 | inactive | –
4 | Cc1ccc(C(C)C)cc1 | inactive | –
5 | Oc1ccc2ccccc2c1 | inactive | –
6 | CC(C)(C)c1csc(-c2cc3cc(OCc4ccccc4CC(=O)O)ccc3o2)n1 | – | 89.5 µM (active)
7 | Cc1ccc2oc(CN(Cc3ccccc3)C(=O)Nc3c(F)cc(F)cc3F)c(-c3ccc(Cl)cc3)c2c1 | inactive | –
8 | CCCCCCCCN(C)CCCCCCCC | inactive | –
9 | CCCCCCCCCCCO | inactive | –
10 | CC/C(=C(/CC)c1ccc(O)cc1)c1ccc(O)cc1 | – | 77.4 µM (active)
11 | O=C1c2ccccc2C(=O)N1CCc1noc(-c2ccc(CN3CCCCCC3)s2)n1 | inactive | –
12 | CCCCOC(=O)CC(CC(=O)OCCCC)(OC(C)=O)C(=O)OCCCC | inactive | –
13 | CN(C[C@@H](CC[N+]12CCC(C3CCCCC3)(CC1)CC2)c1ccc(Cl)c(Cl)c1)C(=O)c1cc(C(F)(F)F)cc(C(F)(F)F)c1 | – | 54.4 µM (active)
14 | c1ccc2n[nH]nc2c1 | inactive | –
15 | CN1C(=O)CC[C@H]1c1cccnc1 | inactive | –
16 | CC(C)(c1cc(Br)c(O)c(Br)c1)c1cc(Br)c(O)c(Br)c1 | – | 76.1 µM (active)
17 | NCc1cccc(C2CCN(C(=O)c3ccc(C#Cc4ccccc4F)o3)CC2)c1 | inactive | –
18 | CCOC(=O)O[C@H](C)OC(=O)c1ccc2c(c1)cc(C(=O)NC1CCN(C(C)C)CC1)n2Cc1cc(-c2ccc(Cl)s2)on1 | inactive | –
19 | C[C@]12CC[C@@H]3c4ccc(O)cc4CC[C@H]3[C@@H]1CC[C@H]2O | inactive | –
20 | c1ccc(C[n+]2cccc3ccccc32)cc1 | inactive | –

Row | SMILES | outcome | AC50
21 | CCCCCCCCCCCC[N+](C)(C)C | – | 83.9 µM (active)
22 | CC(=O)N1CCN(c2ccc(OC[C@H]3CO[C@](Cn4ccnc4)(c4ccc(Cl)cc4Cl)O3)cc2)CC1 | – | 38.4 µM (active)
23 | O=C(O)c1ccccc1C(=O)OCc1ccccc1 | inactive | –
24 | O=C(O)Cn1c(=O)n(Cc2ccc(Br)cc2F)c(=O)c2ccc(Cl)cc21 | inactive | –
25 | Cc1ncc(CO)c(CO)c1O | inactive | –
26 | O=c1ccc2ccccc2o1 | inactive | –
27 | COc1cc(C(=O)NC2CCN(C)CC2)ccc1Nc1ncc2c(n1)N(C1CCCC1)CC(F)(F)C(=O)N2C | – | 9.31 µM (active)
28 | c1ccc2ccccc2c1 | inactive | –
29 | Oc1ccccc1 | inactive | –
30 | CN(C)C(=O)C1(N2CCCCC2)CCN(CC[C@@]2(c3ccc(Cl)c(Cl)c3)CN(C(=O)c3ccccc3)CCO2)CC1 | – | 53.1 µM (active)
31 | CN(C)c1ccc(C(=C2C=CC(=[N+](C)C)C=C2)c2ccc(N(C)C)cc2)cc1 | – | 67.6 µM (active)
32 | O=C1CCC(C2CCCCC2)CC1 | inactive | –
33 | O=C(O)Cc1cc(I)c(Oc2ccc(O)c(I)c2)c(I)c1 | inactive | –
34 | CCCCCCCC[Si](OCC)(OCC)OCC | inactive | –
35 | COc1cccc([C@H](O)C2CCN(CCc3ccc(F)cc3)CC2)c1OC | inactive | –
36 | CCN(Cc1cccc(S(=O)(=O)O)c1)c1ccc(C(=C2C=CC(=[N+](CC)Cc3cccc(S(=O)(=O)O)c3)C=C2)c2ccccc2S(=O)(=O)[O-])cc1 | inactive | –
37 | Clc1cc(Cl)c2c(c1)N=C1CCCCCN1C2 | inactive | –
38 | O=c1[nH]sc2ccccc12 | inactive | –
39 | NC(=O)c1nc(-c2cccc(-c3cc(F)ccc3OCC(F)(F)C(F)(F)F)c2)n[nH]1 | – | 84.4 µM (active)
40 | Cc1c2ccccc2c(C)c2c1ccc1ccccc12 | inactive | –
